This note sets out measurements from PubChem BioAssay AID2358 (The Scripps Research Institute Molecular Screening Center, 2010).

Among all 1,900 compounds or so, about 1,000 (53%) were called active.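 Rule for the calls: active = mean PP1 inhibition above a set limit taken from the earlier primary screen (cut at about 15% in these data); inactive = the rest.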 The set was probably picked from earlier hits. A selection follows.

The assay deals with Serine/threonine-protein phosphatase PP1-alpha catalytic subunit (Homo sapiens) (UniProt P62136). Description: inhibition of human PP1-alpha enzyme activity – biochemical, fluorescence, OMFP substrate, triplicate, confirmation (AID 2358). Conditions: purified PP1alpha, at 6.7 µM, stronger effect = higher value.
Serine/threonine-protein phosphatase PP1-alpha catalytic subunit (Homo sapiens), sequence (P62136 whole entry, looked up): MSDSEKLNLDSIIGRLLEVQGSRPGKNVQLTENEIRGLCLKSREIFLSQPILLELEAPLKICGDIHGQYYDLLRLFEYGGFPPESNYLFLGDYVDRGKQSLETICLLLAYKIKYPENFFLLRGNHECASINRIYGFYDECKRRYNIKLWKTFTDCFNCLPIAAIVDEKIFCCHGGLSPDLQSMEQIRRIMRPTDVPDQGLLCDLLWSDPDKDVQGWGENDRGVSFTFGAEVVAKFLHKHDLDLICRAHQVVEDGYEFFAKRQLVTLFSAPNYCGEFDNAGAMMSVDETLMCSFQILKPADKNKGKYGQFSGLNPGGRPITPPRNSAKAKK
Consider `O=c1[nH]c(CN2CC=C(c3ccccc3)CC2)nc2scc(-c3cccs3)c12`, for which the inhibition is 19.9% (active).

Regarding `O=C(O)c1ccccc1NC(=O)C1C2CCC(O2)C1C(=O)O` (stereo not drawn), the inhibition was 13.2% (inactive).

As for `CCOP(=O)(OCC)C(O)c1ccc(OC)cc1OC` (stereo not drawn), the inhibition was -5.49% (inactive).
